The results in this text go back to PubChem BioAssay AID1894 (NMMLSC, 2009).

SMILES strings stand for the structures. Hit rate of the full screen: of about 5,900 compounds, about 100 (1.7%) were called active.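 Rule for the calls: active = binding response below 72% of control, or above a set upper limit, though filed actives all read lower; inactive = the rest.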 The sample as a whole holds a higher share of actives than the screen did.

The target of the experiment is Mitogen-activated protein kinase kinase kinase 3 (Homo sapiens) (UniProt Q99759). In words: MEKK3 wild-type PB1 binding to MEK5, inhibitors, confirmation, biochemical, bead multiplex flow cytometry, single concentration, wildtype (AID 1894).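 Note: 100% = DMSO only wells and 0% = binding blocked by excess unlabeled MEK5; lower values mean stronger disruption of MEK5 binding to MEKK3.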 As to conditions: Alexa488-MEK5 binding to MEKK3, at 10 µM, hits give low values. Background: In flow cytometry, cells or beads pass a laser one at a time.
Mitogen-activated protein kinase kinase kinase 3 (Homo sapiens), sequence (Q99759 whole entry, looked up): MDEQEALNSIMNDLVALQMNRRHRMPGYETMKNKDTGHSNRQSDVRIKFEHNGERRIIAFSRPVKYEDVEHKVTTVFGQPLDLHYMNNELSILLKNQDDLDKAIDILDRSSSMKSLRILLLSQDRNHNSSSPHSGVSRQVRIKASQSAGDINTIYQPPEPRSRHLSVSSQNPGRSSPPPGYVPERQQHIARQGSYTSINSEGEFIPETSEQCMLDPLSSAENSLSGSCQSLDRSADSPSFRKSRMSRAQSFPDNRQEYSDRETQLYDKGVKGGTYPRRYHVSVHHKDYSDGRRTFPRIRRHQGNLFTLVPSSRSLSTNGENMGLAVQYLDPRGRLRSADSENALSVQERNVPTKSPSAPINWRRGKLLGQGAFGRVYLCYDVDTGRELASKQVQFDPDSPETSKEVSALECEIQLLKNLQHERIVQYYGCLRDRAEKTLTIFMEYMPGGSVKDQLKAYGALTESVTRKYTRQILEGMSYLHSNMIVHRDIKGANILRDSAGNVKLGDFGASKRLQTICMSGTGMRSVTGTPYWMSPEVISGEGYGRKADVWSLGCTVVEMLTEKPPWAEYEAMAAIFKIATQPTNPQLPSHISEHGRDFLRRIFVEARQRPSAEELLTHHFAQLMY
In the case of `CCOc1cc(C(=O)OCC(=O)Nc2cccc(C)c2)ccc1OCC(=O)N1CCOCC1`, the binding response (% of control) is 106% (inactive). With `COc1ccccc1CC(=O)Nc1ccc([N+](=O)[O-])cc1OC` the figure was 98% (inactive); with `CN1C(=O)/C(=C\c2ccc(-c3ccccc3)o2)SC1=S`, 70% (active). With `C#CCOCCOCCOCCNc1nc(N2CCN(C(=O)[C@H](CCCCN)n3cc([C@@H](N)C(C)CC)nn3)CC2)nc(N2CCN(C(=O)[C@H](Cc3ccc(O)cc3)n3cc([C@@H](N)C(C)CC)nn3)CC2)n1` (some centres not stated) the figure was 109% (inactive). With `O=C1NCC(=O)N(Cc2ccccc2)/C1=C/c1ccccc1` the figure was 91% (inactive). Turning to `CCCCN1C(=O)/C(=C(/C#N)C(N)=O)c2ccccc21`, the binding response (% of control) was 99% (inactive).

Turning to `CN(C)CC(O)COc1ccc(C(C)(C)c2ccc(OCC(O)CN(C)C)cc2)cc1` (configuration not stated), the binding response (% of control) was 111% (inactive). For `COc1cc(/C=C2\SC(=S)N(Nc3ncc(C(F)(F)F)cc3Cl)C2=O)cc(OC)c1OC`, the binding response (% of control) was 90% (inactive). Regarding `CC(C)(C)c1nnc(NC(=O)C2c3ccccc3Oc3ccccc32)s1`, the binding response (% of control) is 100% (inactive).

Regarding `CC1(C)Cc2cccc(OCC(=O)N3CCN(c4ccc([N+](=O)[O-])cc4)CC3)c2O1`, the binding response (% of control) is 103% (inactive).

For `CCOC(=O)c1sc2nc(C)nc(SCC(N)=O)c2c1C`, the binding response (% of control) is 109% (inactive). With `COC(=O)c1c(NC(=O)COC(=O)[C@@H](NS(=O)(=O)c2ccccc2)C(C)C)sc2c1CCC2`, the binding response (% of control) is 102% (inactive). Under `CCN(CC)CCOCCOc1ccc(Cl)c2ccccc12` stands 107% (inactive); under `COc1cc(Br)c(-c2sc(Nc3ccccc3)n[n+]2-c2ccccc2)cc1OC`, 102% (inactive); under `Cc1[nH]c2ccc(S(N)(=O)=O)cc2c1C`, 100% (inactive). Take `CC(=O)N1CCN(S(=O)(=O)c2ccc(C)c([N+](=O)[O-])c2)C1C(C)C` (configuration not stated): the binding response (% of control) was 97% (inactive). With `COc1ccc(CCn2c(NN=C3CCCC3)nc3c2c(=O)[nH]c(=O)n3C)cc1` the figure was 106% (inactive). With `Cc1c(CN2CCC(CO)(CCOc3ccccc3)CC2)[nH]c2ccc(Cl)cc12`, the binding response (% of control) is 112% (inactive). Consider `Cc1cc(C)c(NC(=O)C[N+](C)(C)CC(O)COc2cccc3ccccc23)c(C)c1` (configuration not stated), for which the binding response (% of control) was 108% (inactive). For `COc1cc(NC(=S)NCc2ccco2)c(OC)cc1Cl`, the binding response (% of control) was 104% (inactive). As for `O=C(NNc1c2ccccc2nc2ccccc12)c1cc2ccccc2cc1O`, the binding response (% of control) was 51% (active). As to `CC(=O)Nc1ccc(N2CCOCC2)c(C(=O)Nc2cccc(C)c2)c1`, the binding response (% of control) was 105% (inactive).

For `CC1CCN(C2=NC(=O)/C(=C/c3cn[nH]c3-c3ccccc3)S2)CC1`, the binding response (% of control) was 91% (inactive).

For `Cn1c(SCc2nc3ccccc3s2)nnc1-c1ccc2c(c1)OCO2`, the binding response (% of control) is 98% (inactive). With `CCOC(=O)c1c(Cc2ccc(Cl)cc2)c[nH]c1C` the figure was 107% (inactive); with `CCCCn1c(SCC(=O)NCCc2ccc(OC)c(OC)c2)nc2c1c(=O)n(C)c(=O)n2C`, 100% (inactive). Under `O=C(c1cnn(-c2ccc(Cl)cc2)c1)c1ccccc1O` stands 110% (inactive); under `c1ccc(CN2CCC(N=C3NN=C(c4ccc5c(c4)OCCO5)CS3)CC2)cc1`, 117% (inactive). As for `CN(C)CCCNC(=S)N1CCN(c2nc(-c3ccccc3)cs2)CC1`, the binding response (% of control) is 102% (inactive). Regarding `c1ccc(Nc2nc(N3CCOCC3)c3ccccc3n2)cc1`, the binding response (% of control) was 106% (inactive).

Regarding `Cc1cc(C(=O)OCC(=O)N2c3ccccc3NC(=O)C2(C)C)c(C)n1-c1ccccc1`, the binding response (% of control) was 106% (inactive). Take `CCOc1ccc(S(=O)(=O)N(CC(=O)O)c2ccccc2)cc1`: the binding response (% of control) is 106% (inactive). With `COc1cccc(OCC(=O)NNC(=O)c2cnccn2)c1` the figure was 101% (inactive); with `O=C(NCC1CCCCC1)c1cc(S(=O)(=O)N2CCCCC2)ccc1N1CCOCC1`, 91% (inactive); with `O=c1c2ccccc2c(-c2ccccc2)nn1Cc1ccccc1`, 97% (inactive). As to `Cc1ccccc1-c1ccc(Nc2ccc(C(=O)N3CCOCC3)cc2)nn1`, the binding response (% of control) is 102% (inactive).

For the compound `O=C(O)/C(=C/c1cccnc1)NC(=O)c1ccccc1`, the binding response (% of control) was 104% (inactive). Under `COc1ccc(CC(=O)N2N=C(C)CC2(O)C(F)(F)F)cc1` (configuration not stated) stands 98% (inactive); under `O=C(/C=C/Nc1ccccc1)c1cnc(-c2ccccc2)s1`, 106% (inactive); under `FC(F)(F)c1nc(-c2ccccc2)ncc1-c1nnnn1-c1ccccc1`, 100% (inactive). Turning to `Cc1ccc(N2C(=O)CC(N3CCSCC3)C2=O)c(C)c1` (configuration not stated), the binding response (% of control) is 102% (inactive). Under `COc1ccccc1OCCNCC(O)COc1cccc2[nH]c3ccccc3c12` (configuration not stated) stands 100% (inactive); under `COc1cc(-c2nnc(Cn3cc(C(F)(F)F)ccc3=O)o2)cc(OC)c1OC`, 102% (inactive); under `C=CCN1C=C2C(=O)C(C)(OC(=O)CCc3ccccc3)C(=O)C=C2C=C1c1ccc(C#N)cc1` (configuration not stated), 103% (inactive).

For the compound `CC(C)C(=O)N1c2ccccc2NC2=C(C(=O)CCC2)C1c1ccc(N(C)C)cc1` (configuration not stated), the binding response (% of control) is 106% (inactive). Take `O=C(NCCC1=CCCCC1)c1ccc(Cl)c([N+](=O)[O-])c1`: the binding response (% of control) was 106% (inactive).

In the case of `O=C1C=CC(=O)N1c1ccc(N2CCCCC2)cc1`, the binding response (% of control) is 100% (inactive). In the case of `O=C(O)CC(Cc1ccccc1)C(=O)Nc1ccc([N+](=O)[O-])cc1` (configuration not stated), the binding response (% of control) is 100% (inactive). For the compound `CCOc1ccc(NC(=O)Nc2cc(C)ccc2OC)cc1`, the binding response (% of control) was 100% (inactive). Turning to `CCn1cc(CN2CCC(C(=O)Nc3cccc(-c4cccc(Cl)c4)c3)CC2)cn1`, the binding response (% of control) was 116% (inactive). With `CC1(C)OC(=O)N2CCc3ccccc3C21C` (configuration not stated) the figure was 104% (inactive). As to `CCOC(=O)Cc1csc(NC(=O)CSc2nc(C)cc(=O)[nH]2)n1`, the binding response (% of control) is 99% (inactive). With `COc1ccc(C2CC(c3cccs3)=NN2c2nc(C)c(C(C)=O)s2)cc1OC` (configuration not stated) the figure was 97% (inactive); with `CCCCNC(=O)N1CCCC(N(C)CCc2ccc(OC)c(OC)c2)C1` (configuration not stated), 102% (inactive). Regarding `COc1ccccc1NC(=S)N1CCN(c2ccc(F)cc2)CC1`, the binding response (% of control) is 102% (inactive). With `O=C(CCCO)N/N=C/c1cc(Br)ccc1O`, the binding response (% of control) was 102% (inactive). On to `O=C(Nc1ccc(Cl)cn1)c1cnn2cccnc12`, for which the binding response (% of control) was 105% (inactive). Under `COc1cccc(NC(=S)NCc2ccccn2)c1` stands 96% (inactive); under `O=C(Cc1cccc2ccccc12)Nc1ccc2oc(-c3ccccc3)nc2c1`, 102% (inactive); under `Cc1cccc(/C=N/NC(=O)CNc2cccc3ccccc23)n1`, 110% (inactive). For the compound `CC(C)(C)NC(=O)Cn1cnc([N+](=O)[O-])n1`, the binding response (% of control) was 97% (inactive). Consider `Cc1onc(-c2ccccc2Cl)c1C(=O)OCC(=O)c1ccccc1`, for which the binding response (% of control) is 100% (inactive). Under `COc1ccc(SC[C@H](Cc2ccccc2)N2CCN(CCc3ccccc3)CCC2=O)cc1` stands 107% (inactive); under `CC1CN(C(=O)c2ccccc2NS(=O)(=O)c2cccc([N+](=O)[O-])c2)CC(C)O1` (configuration not stated), 101% (inactive). `COC(=O)c1cc(NC(=O)c2cc(C(C)(C)C)nn2Cc2cccc(C)c2)ccc1N1CCOCC1`: the binding response (% of control) is 99% (inactive). `CCCn1c(=N)n(CC(=O)c2ccc(Cl)c(Cl)c2)c2ccccc21`: the binding response (% of control) is 109% (inactive).

Consider `Cc1ccc(S(=O)(=O)/N=S(\C)C(C)C)cc1` (configuration not stated), for which the binding response (% of control) is 101% (inactive).

In the case of `CCc1ccc2nc(Nc3ncc(C(C)=O)c(C)n3)nc(C)c2c1`, the binding response (% of control) was 102% (inactive). Consider `CN(C)CCCN(C(=O)COc1ccccc1)c1nc2c(Cl)cccc2s1`, for which the binding response (% of control) was 108% (inactive). With `O=C1Nc2ccc(Br)cc2/C1=N/N=C/C1=C(N2CCOCC2)C(=C\c2ccccc2)/CC1` the figure was 54% (active); with `CC(C)CC(=O)N1CCN(Cc2ccccc2Br)CC1`, 107% (inactive). For the compound `Cn1c(=NC(=O)CSCC(=O)N2CCCCC2)sc2ccccc21`, the binding response (% of control) is 104% (inactive). On to `Cc1nn(-c2ccccc2)c(NC(=O)c2cccs2)c(-c2ccc(Cl)cc2)c1=O`, for which the binding response (% of control) was 101% (inactive).

Regarding `Cc1ccccc1CCN(CC(=O)NC1CCCCC1)C(=O)c1csnn1`, the binding response (% of control) is 97% (inactive). On to `CN(c1ccccc1)c1ccc(/C=c2\s/c(=C(/C#N)C(=O)C(C)(C)C)n(Cc3ccco3)c2=O)cc1`, for which the binding response (% of control) was 69% (active). For `Cc1cc(Cl)ccc1OCc1nc(-c2ccncc2)no1`, the binding response (% of control) was 79% (inactive). For `CCOC(=O)C(NS(=O)(=O)c1ccc(C)cc1)(C(F)(F)F)P(=O)(OCC(C)C)OCC(C)C` (configuration not stated), the binding response (% of control) was 94% (inactive). Turning to `CCc1nnc(NC(=O)c2sc3nc(C)cc(COC)c3c2N)s1`, the binding response (% of control) is 105% (inactive). On to `COC(=O)C1=NN(c2ccccc2)C2C(=O)N(c3ccccc3OC)C(=O)C12` (configuration not stated), for which the binding response (% of control) is 103% (inactive). For the compound `COC(=O)CCc1sc(Nc2ccc(Br)cc2)nc1-c1ccc(OC)cc1`, the binding response (% of control) was 106% (inactive). Regarding `COc1ccc(CNC(=O)C2CCN(S(C)(=O)=O)CC2)cc1`, the binding response (% of control) is 102% (inactive).

Regarding `Cn1c(=NC(=O)CSCC(=O)N2CCOCC2)sc2ccccc21`, the binding response (% of control) is 86% (inactive). On to `CCCN(CCC)c1nc2c(C)cccn2c(=O)c1/C=C1/SC(=S)N(Cc2ccco2)C1=O`, for which the binding response (% of control) is 86% (inactive). For the compound `COc1ccc(C2CC(=O)Nc3cc(C)c(C)cc32)c(OC)c1OC` (configuration not stated), the binding response (% of control) was 104% (inactive). For the compound `O=C(NC1CCN(Cc2ccccc2)CC1)c1cc(Br)c(Br)[nH]1`, the binding response (% of control) was 110% (inactive).

Turning to `CCOC(=O)c1cc2occc2n1CC(=O)N1CCN(C(=O)c2ccco2)CC1`, the binding response (% of control) was 95% (inactive).

In the case of `O=C(CSc1ccc(-c2ccc(F)cc2)nn1)Nc1ccc2c(c1)OCCO2`, the binding response (% of control) is 104% (inactive). Turning to `O=C(O)/C=C\C(=O)Nc1ccc(OCc2ccccc2)cc1`, the binding response (% of control) is 98% (inactive). As for `C=C(C)C1CC=C(C)/C(=N\NC(=O)CNc2ccccc2OC)C1` (configuration not stated), the binding response (% of control) is 109% (inactive). As for `Cc1ccc2c(C)c(C(=O)N3CCN(c4ccncc4)CC3)oc2c1C`, the binding response (% of control) is 108% (inactive). Take `COc1cc(-c2nc(-c3ccncc3)no2)cc(OC)c1OC`: the binding response (% of control) was 104% (inactive). As for `Cn1c2ccccc2c(=O)c2c(=O)n(Cc3ccco3)c(COc3ccccc3)nc21`, the binding response (% of control) is 100% (inactive).
